USP1-UAF1 inh: Inhibitors of USP1/UAF1: Primary Screen; Potency, µM (doses to about 57.1 µM), usual class: inhibitors; AID 743255, 2014; 390,000 compounds, 0.23% hits; recombinant USP1/UAF1, Ub-Rhodamine cleavage fluorescence; also: nearly all actives have a fitted effect of over 60% in size
Target sequence (O94782 whole entry, looked up): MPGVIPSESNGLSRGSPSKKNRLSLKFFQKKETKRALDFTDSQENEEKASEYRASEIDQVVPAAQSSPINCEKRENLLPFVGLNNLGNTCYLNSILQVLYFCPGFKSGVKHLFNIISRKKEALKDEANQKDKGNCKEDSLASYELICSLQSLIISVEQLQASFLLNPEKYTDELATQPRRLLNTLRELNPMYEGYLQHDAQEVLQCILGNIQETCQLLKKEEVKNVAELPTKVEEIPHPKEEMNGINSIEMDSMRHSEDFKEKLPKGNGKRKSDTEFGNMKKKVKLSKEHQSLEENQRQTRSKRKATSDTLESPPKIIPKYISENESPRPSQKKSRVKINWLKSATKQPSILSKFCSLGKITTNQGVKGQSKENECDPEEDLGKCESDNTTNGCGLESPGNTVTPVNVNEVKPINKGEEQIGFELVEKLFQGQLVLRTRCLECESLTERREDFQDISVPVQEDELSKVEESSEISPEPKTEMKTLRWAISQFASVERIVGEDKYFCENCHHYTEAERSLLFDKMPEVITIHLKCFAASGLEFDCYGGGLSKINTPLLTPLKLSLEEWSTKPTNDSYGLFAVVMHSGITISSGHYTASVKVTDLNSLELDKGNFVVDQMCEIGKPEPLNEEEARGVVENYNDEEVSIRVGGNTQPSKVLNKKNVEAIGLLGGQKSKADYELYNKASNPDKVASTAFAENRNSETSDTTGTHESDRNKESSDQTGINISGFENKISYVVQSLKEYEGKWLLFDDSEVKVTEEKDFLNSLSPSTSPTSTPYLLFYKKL
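USP1/UAF1 complex (1 nM) preincubated 15 min at room temperature with compound, then Ub-Rho substrate (150 nM final) added. Kinetic fluorescence at 480/540 nm over 6 reads at 60 s intervals; 50 mM HEPES pH 7.8, 0.5 mM EDTA, 0.1 mg/ml BSA, 1 mM TCEP, 0.01% Tween-20.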
Tau fibril FP: qHTS for Inhibitors of Tau Fibril Formation, Fluorescence Polarization; 280,000 compounds, 0.39% hits; Potency, µM (titrated, usually from 57.7 µM), hits mostly inhibitors; AID 1468, 2008; K18 P301L tau heparin fibrillization, Alexa594 FP, 6 h; also: nearly all actives have a fitted effect of over 55% in size
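Quantitative HTS format: compounds meet 15 uM recombinant K18 P301L tau and Alexa 594-tau tracer in 100 mM sodium acetate pH 7; 20 uM heparin triggers fibrillization at 37 C over 6 hr; FP gives the signal.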
Tau fluor cs: Counterscreen qHTS for Inhibitors of Tau Fibril Formation, Fluorescence Polarization; 280,000 compounds, 0.93% hits; tau K18 P301L Alexa594 fluorescence, heparin fibrillization; Potency, µM (series often up to 57.7 µM); also: nearly all actives have a fitted effect of over 55% in size
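Human K18 P301L tau (15 uM unlabeled plus 0.24 uM Alexa 594-labeled, final) in 100 mM sodium acetate pH 7 was mixed with compound and 20 uM heparin and incubated 6 hr at 37 C.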
Tau fibril ThT: qHTS for Inhibitors of Tau Fibril Formation, Thioflavin T Binding. Microtubule-associated protein tau (Homo sapiens), P10636. recombinant tau K18 P301L (four-repeat tau fragment), heparin-induced fibrillization, ThT fluorescence. Potency, µM (highest dose often 57.4 µM), hits mostly inhibitors. 270,000 compounds, 2.1% hits; also: nearly all actives have a fitted effect of over 55% in size
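Tau K18 P301L fragment (15 uM unlabeled plus 0.24 uM Alexa 594-labeled) in 100 mM sodium acetate pH 7 with compound, fibrillization induced by 20 uM heparin for 6 hr at 37 C. Thioflavin T (30 uM) added, fluorescence read after 1 hr (ex 450, em 510 nm).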
Coupling enz: qHTS Assay for Inhibitors of Fructose-1,6-bisphosphate Aldolase from Giardia Lamblia: Coupling assay counterscreen; coupling enzyme system counterscreen, AmpLite Red fluorescence; activity change, negative = inhibition, % at 58.2 µM, hits read low; 290,000 compounds, 0.67% hits; AID 2472, 2010; in the data active = activity change below about -30%
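Counterscreen of the coupled detection system alone, without aldolase: glyceraldehyde-3-phosphate coupling enzymes plus AmpLite Red readout. Compounds at 57.5 uM final, 10 min RT preincubation, 20 min RT reaction, fluorescence 525/598 nm.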
Hits are given with their value; - = inactive; ? = inconclusive; . = not tested or not shown; [ ] = another dose, or the depositor's remark. An excerpt weighted towards active compounds, which were near 2.3% of everything screened. Unless noted, calls follow the shape of the dose curve; as a rule, active = well fitted curve in the direction sought with a large enough effect; inconclusive = small, poorly fitted or top-dose-only effect, or another doubt; inactive = no such curve, though single readings can be large; an effect the other way counts as inactive or inconclusive.

SMILES | USP1-UAF1 inh | Tau fibril FP | Tau fluor cs | Tau fibril ThT | Coupling enz
CN1C(=O)/C(=C/c2cn(CC(=O)NCc3ccco3)c3ccccc23)NC1=S | . | ? | ? | 12.6µM | -
Cc1ccc2c(c1)N(C(=O)N1CCC(C(=O)NC3CCCCCC3)CC1)CC(C)O2 (centres undefined) | - | - | 10µM[quencher] | ? | .
O=C1CSC(c2ccc(Cl)cc2)N1C1CCCCC1 (centres undefined) | - | - | - | - | -
C=CCn1c(C)c(/C=C/c2cc[n+](C)cc2)c2ccccc21 | 35µM | . | . | . | -
COCCn1c(-c2ccc(OC)cc2)nc2ccccc21 | - | - | - | - | -
Cc1ccc(C(=O)N2CCCC(N3CCN(c4ccccc4C)CC3)C2)c(=O)[nH]1 (centres undefined) | - | . | . | . | -
C[C@@]1(C(=O)O)NCCc2cc(O)c(O)cc21 | . | ? | ? | 25.1µM | -
COc1cc2c3nnc(-c4ccc(F)cc4)c-3cn(Cc3ccc(C)cc3)c2cc1OC | 32µM | - | - | - | -
CN(C)c1ncnc2c1NC1=C(S2)C(=NCCCC(=O)O)CC(C)(C)C1 | - | ? | - | 10µM | -
N=C(N)SCc1ccccn1 | - | - | - | - | -80.2
COc1cc(/C=N/N2C(=O)CSC2=S)cc(Br)c1O | ? | ? | ? | 12.6µM | -
COc1ccc2c(c1)-c1nc(/N=C/c3ccc(O)cc3)sc1CC2 | - | ? | ? | 28µM | -
CCOC(=O)/C(C#N)=C1/C=CN(Cc2ccccc2)C=N1 | - | - | - | - | -
CN=c1scc(-c2cccs2)n1/N=C/c1ccccc1O | - | - | - | - | -
O=c1oc2c3c4c(cc2c(C(F)(F)F)c1CCN1CCOCC1)CCCN4CCC3 | 6.3µM | - | - | - | -
CCc1ccccc1N1CCN(S(=O)(=O)c2cc(OC)ccc2OC)CC1 | - | - | - | - | -
CNC(=S)N/N=C/c1ccc(-c2cccc(C(=O)O)c2)o1 | - | - | - | ? | -
COc1ccc(C2CC(=O)N3C(=C2C#N)SCC3(O)c2ccccc2)cc1 (centres undefined) | - | - | - | - | -
COc1ccc(Nc2nc(NN)nc(C)c2[N+](=O)[O-])cc1 | - | - | ? | 14.1µM | -
Cc1ccc2nc(/C(C#N)=C\c3ccc([N+](=O)[O-])o3)[nH]c2c1 | - | ? | 12.6µM[quencher] | 8.91µM | .
COc1cccc(F)c1C(=O)NC(=O)Nc1ccc2nc(C)oc2c1 | ? | ? | ? | . | -31
CC(=O)Oc1cc2cccc(OC(C)=O)c(=O)c2c(OC(C)=O)c1OC(C)=O | ? | 16µM | 8.9µM[quencher] | 3.5µM | -
COc1ccc(CN(C)C(=O)c2cccc(S(=O)(=O)N3CCc4ccccc43)c2)c(OC)c1 | - | . | . | . | .
COc1ccc(CCNC(=O)c2ccc3c(c2)sc2nc(-c4ccccc4)cn23)cc1OC | - | - | - | - | .
Cc1nc2ccccc2c(=O)n1/N=C/c1ccccc1O | - | - | - | - | -
SMILES | USP1-UAF1 inh | Tau fibril FP | Tau fluor cs | Tau fibril ThT | Coupling enz
CN=c1scc(C)n1/N=C/c1cc(Br)c(O)c(OC)c1 | - | - | ? | 13µM | -
COC(=O)CCc1sc(Nc2ccc(OC)cc2)nc1-c1ccc(OC)cc1 | - | - | 18µM[quencher] | ? | .
CN1C(=O)C(=O)/C(=C(/O)c2ccc(Br)cc2)C1c1ccc(F)cc1 (centres undefined) | - | . | . | . | -
CCN(CC)S(=O)(=O)c1cccc(C(=O)N/N=C/c2ccc(N3CCOCC3)cc2)c1 | - | - | - | - | -
COc1ccc(C2=C(C)C(=O)N(Cc3ccc(C(=O)Nc4ccc(F)cc4C)cc3)S2(=O)=O)cc1 | - | ? | - | - | .
COc1ccc(C(=O)NCC2(N3CCCCC3)CCCCC2)cc1S(=O)(=O)N(C)C | - | . | . | . | -
O=C1NNC(c2ccccc2)=N/C1=C\c1ccccc1Cl | 18µM | ? | - | ? | -
O=C(CC1CC2CCC1C2)NCCc1ccc(Cl)cc1 (centres undefined) | - | . | . | . | -
C[C@]1(C(=O)NCC2CC2)C=C[C@@H](Cc2ccccc2)N1C(=O)c1ccccc1 | . | - | - | - | -
Nc1ccccc1SCC(=O)Nc1nccs1 | - | - | - | - | -
CCc1ccc(NS(=O)(=O)c2ccc3[nH]cc(C(=O)NCCc4ccccc4)c(=O)c3c2)cc1 | - | ? | - | - | .
CC(=O)Nc1ccc(S(=O)(=O)/N=C2\C(=O)c3ccccc3C([O-])=C2n2cc[n+](-c3ccccn3)c2)cc1 | 25µM | ? | 14µM[quencher] | 13µM | -39
COc1ccc(/C=N/NC(=O)c2cc(-c3cccn3C)n[nH]2)cc1OC | - | - | - | ? | -
O=C(O)c1cc(Br)ccc1NN=C1CCCCC1 | - | - | - | 20µM | -
Fc1ccc2[nH]c3c(c2c1)CN(C(=S)NCc1ccccc1)CC3 | - | ? | 15.8µM[quencher] | ? | -
COc1cccc(Nc2nc(-c3sc(NC(=O)c4ccco4)nc3C)cs2)c1 | - | ? | ? | 10µM | -
C[C@H]1[C@H](C)CC[C@]2(C(=O)O)CC[C@]3(C)C(=CCC4[C@@]5(C)CC[C@H](O)C(C)(C)[C@@H]5CC[C@]43C)[C@H]12 (some centres undefined) | . | - | - | - | -
C=Cc1ccc(Cn2c(SCC(=O)N3CCN(c4ccc(F)cc4)CC3)nc3ccccc32)cc1 | ? | - | - | - | .
CCOC1(OCC)OC(c2ccccc2)=C(C#N)C(C=Cc2ccccc2)C1(OCC)OCC (centres undefined) | - | . | . | . | .
c1ccc(-c2csc(Nc3ccc4c(c3)OCCO4)n2)cc1 | - | - | 14µM[quencher] | 13µM | -
Cc1cccc2sc(N(Cc3cccnc3)C(=O)C3CCCCC3)nc12 | - | - | - | ? | .
O=C(N/N=C/c1cccc(Oc2ccccc2)c1)c1ccccc1Br | - | - | ? | - | -32.0
O=C(/C=C/Nc1cccc([N+](=O)[O-])c1)c1ccco1 | - | . | . | . | .
Cc1cc(C(=O)N/N=C/C=C/c2ccc([N+](=O)[O-])cc2)n[nH]1 | - | - | - | 1.78µM | -
COc1ccc(N2CC(NC(=O)c3ccc(S(=O)(=O)N4CCCC4)cc3)CC2=O)cc1 (centres undefined) | - | - | - | - | .

Screening data as filed in PubChem.
